Source: PubChem BioAssay AID1053117 (Broad Institute, 2014)
Entries with a potency or affinity are not part of this list. Activity calls are given as the source filed them.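 The calls were made as follows: active = compounds lowering cell ATP signal with a fitted half-effect dose at most twice the top valid dose; inconclusive = flat curve with 30 to 70% signal loss, or bad fit; inactive = wrong direction, flat within 30%, or weaker than limit.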

Test: viability loss in HEK293 kidney cells – cell-based, cherry-picks, set 5, cytotoxicity control, dose response (AID 1053117);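 also: more negative means greater loss of ATP signal and more cytotoxicity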
Details: HEK293T viability, CellTiter-Glo ATP luminescence, 72 h; series mostly up to 26 µM; activity change, negative = cytotoxicity: at the top concentration

Question: With `Cc1oc2ccc(O)cc2c1C(=O)c1ccc(Br)cc1` as the molecule, how does the “activity change, negative = cytotoxicity” value read?
Answer: The value was -12.3% (inactive).

Question: With `C[C@H](O)C#Cc1ccc2c(c1)O[C@H](CN(C)C)[C@H](C)CN([C@H](C)CO)S2(=O)=O` as the molecule, how does the “activity change, negative = cytotoxicity” value read?
Answer: The value was -8.51% (inactive).

Question: Which “activity change, negative = cytotoxicity” value does the source give for `COc1cccc(CN2CCN(C(=O)c3ccc(-c4ccccc4)cc3)CC2)c1OC` here?
Answer: The value was -10.4% (inactive).

Question: With `O=C(Nc1cc(Sc2nc3ccccc3s2)cc([N+](=O)[O-])c1)c1ccccc1F` as the molecule, how does the “activity change, negative = cytotoxicity” value read?
Answer: The value was -11.7% (inactive).

Question: Which “activity change, negative = cytotoxicity” value does the source give for `Cc1ccc(S(=O)(=O)N2CC[C@@H]3[C@H](CO)Nc4ccc(-c5cccc(C(=O)N(C)C)c5)cc4[C@@H]32)cc1` here?
Answer: Its value is 0.347% [at 8 µM] (inactive).

Question: With `CCN1CCN(C(c2ccccc2)c2nnnn2Cc2ccccc2)CC1` (stereo not given) as the molecule, how does the “activity change, negative = cytotoxicity” value read?
Answer: The value was -11.2% (inactive).

Question: Which “activity change, negative = cytotoxicity” value does the source give for `C[C@@H]1CN([C@@H](C)CO)C(=O)c2cc(-c3ccccc3)cnc2O[C@@H]1CN(C)C(=O)c1cccc(F)c1` here?
Answer: The value was -7.36% (inactive).

Question: Which “activity change, negative = cytotoxicity” value does the source give for `OC(CNC1CCCc2ccccc21)COc1c(Cl)cccc1Cl` (stereo not given) here?
Answer: Its value is -9.22% (inactive).

Question: Which “activity change, negative = cytotoxicity” value does the source give for `CO[C@H]1CN(C)C(=O)c2cc(NC(C)=O)ccc2OC[C@@H](C)N(C(=O)CN2CCOCC2)C[C@H]1C` here?
Answer: The value was -10.4% (inactive).

Question: For `Cc1ccc(C(O)c2ncc(-c3cccc4ccccc34)[nH]2)cc1F` (stereo not given), which “activity change, negative = cytotoxicity” value is on record?
Answer: Its value is -16.6% (inactive).

Question: Which “activity change, negative = cytotoxicity” value does the source give for `O=S(=O)(c1ccccc1F)N1CC[C@@H]2[C@H]1c1cc(-c3cccc(F)c3)ccc1N[C@@H]2CO` here?
Answer: The value was -2.3% (inactive).

Question: Which “activity change, negative = cytotoxicity” value does the source give for `C[C@H]1CN([C@@H](C)CO)C(=O)c2cc(-c3ccccc3)cnc2O[C@@H]1CN(C)Cc1ccccc1` here?
Answer: The value was -18.5% (inactive).

Question: Which “activity change, negative = cytotoxicity” value does the source give for `N#C[C@@H]1[C@H](c2ccccc2C2=CCCCC2)[C@H](CO)N1S(=O)(=O)c1ccccc1` here?
Answer: The value was -14.8% (inactive).

Question: Which “activity change, negative = cytotoxicity” value does the source give for `COCC(=O)Nc1ccc2c(c1)C(=O)N(C)[C@@H]1CC[C@H](CC(=O)NCc3ccccc3Cl)O[C@@H]1CO2` here?
Answer: Its value is -5.74% (inactive).

Question: For `N#Cc1ccc(-c2ccc3c(c2)[C@@H]2[C@@H](CCN2S(=O)(=O)c2ccccc2F)[C@H](CO)N3)cc1`, which “activity change, negative = cytotoxicity” value is on record?
Answer: The value was -20.6% (inactive).

Question: For `COc1ccccc1CNc1nc(NCc2cnc(C)cn2)c2sccc2n1`, which “activity change, negative = cytotoxicity” value is on record?
Answer: The value was -6.21% (inactive).

Question: For `Cc1ccc(O)c(-c2cc(-c3cccc(Br)c3)n[nH]2)c1`, which “activity change, negative = cytotoxicity” value is on record?
Answer: Its value is 6.7% (inactive).

Question: For `CN(C)C(=O)c1ccc(-c2ccc3c(c2)[C@H]2[C@H](CCN2C(=O)c2ccc(F)cc2)[C@@H](CO)N3C)cc1`, which “activity change, negative = cytotoxicity” value is on record?
Answer: Its value is -39.6% [at 23.5 µM] (inactive).

Question: For `S=C(NCC1CCCO1)Nc1ccc(Cl)cc1Cl` (stereo not given), which “activity change, negative = cytotoxicity” value is on record?
Answer: Its value is -16.4% (inactive).

Question: For `N#C[C@@H]1[C@@H](c2ccccc2C2=CCCCC2)[C@H](CO)N1S(=O)(=O)c1ccccc1`, which “activity change, negative = cytotoxicity” value is on record?
Answer: Its value is -3.7% (inactive).
